Hits are enriched below; roughly 0.45% of the tested compounds scored in any of these assays.
EPAC2 antag = blocks human EPAC2 exchange factor. Q8WZA2. 0.18% of 360,000 active. Potency, µM (doses to about 114 µM), most hits filed as inhibitors. EPAC2 GEF exchange of Rap1B-BODIPY-GDP, fluorescence; also: nearly all actives have a fitted effect of over 45% in size
EPAC1 ag = EPAC1 (human) agonism | O95398 | EPAC1 agonist qHTS, biochemical assay; response scale: 100% = response to 6.5 mM cAMP | Potency, µM (top dose mostly 154 µM), actives largely listed as activators | 0.073% of 360,000 active | AID 720707; also: nearly all actives have a fitted effect of over 60% in size
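Normalized to 6.5 mM cAMP, activity reflects EPAC1-catalysed release of BODIPY-GDP from Rap1B, followed kinetically over 30 min at 480 nm excitation, 540 nm emission. Reaction contained 100 nM EPAC1, 250 nM Rap1B-BODIPY-GDP, 50 uM GDP.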
EPAC2 ag = agonists of human EPAC2 (RAPGEF4); Q8WZA2; EPAC2 activation, biochemical qHTS; response scale: 100% = 6.5 mM cAMP response; Potency, µM (highest dose often 154 µM), most hits filed as activators; 0.079% of 360,000 active; AID 720711; also: nearly all actives have a fitted effect of over 50% in size
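Compounds were titrated in qHTS against a Rap1B-BODIPY-GDP (250 nM) complex with EPAC2 (100 nM) and GDP (50 uM). BODIPY-GDP release tracked at 480/540 nm over 30 min at room temperature, normalized to 6.5 mM cAMP.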
EPAC1 antagonist = blocks human EPAC1 exchange factor | O95398 | EPAC1 GEF assay, Rap1b-BODIPY-GDP exchange fluorescence | Potency, µM (series often up to 115 µM), hits mostly inhibitors | 0.14% of 360,000 active | AID 720709; also: nearly all actives have a fitted effect of over 50% in size
USP1-UAF1 inh = inhibitors of human USP1/UAF1 deubiquitinase; recombinant USP1/UAF1, Ub-Rhodamine cleavage fluorescence; Potency, µM (doses to about 57.1 µM), usual class: inhibitors; 0.23% of 390,000 active; AID 743255; also: nearly all actives have a fitted effect of over 60% in size
Target sequence (O94782 whole entry, looked up): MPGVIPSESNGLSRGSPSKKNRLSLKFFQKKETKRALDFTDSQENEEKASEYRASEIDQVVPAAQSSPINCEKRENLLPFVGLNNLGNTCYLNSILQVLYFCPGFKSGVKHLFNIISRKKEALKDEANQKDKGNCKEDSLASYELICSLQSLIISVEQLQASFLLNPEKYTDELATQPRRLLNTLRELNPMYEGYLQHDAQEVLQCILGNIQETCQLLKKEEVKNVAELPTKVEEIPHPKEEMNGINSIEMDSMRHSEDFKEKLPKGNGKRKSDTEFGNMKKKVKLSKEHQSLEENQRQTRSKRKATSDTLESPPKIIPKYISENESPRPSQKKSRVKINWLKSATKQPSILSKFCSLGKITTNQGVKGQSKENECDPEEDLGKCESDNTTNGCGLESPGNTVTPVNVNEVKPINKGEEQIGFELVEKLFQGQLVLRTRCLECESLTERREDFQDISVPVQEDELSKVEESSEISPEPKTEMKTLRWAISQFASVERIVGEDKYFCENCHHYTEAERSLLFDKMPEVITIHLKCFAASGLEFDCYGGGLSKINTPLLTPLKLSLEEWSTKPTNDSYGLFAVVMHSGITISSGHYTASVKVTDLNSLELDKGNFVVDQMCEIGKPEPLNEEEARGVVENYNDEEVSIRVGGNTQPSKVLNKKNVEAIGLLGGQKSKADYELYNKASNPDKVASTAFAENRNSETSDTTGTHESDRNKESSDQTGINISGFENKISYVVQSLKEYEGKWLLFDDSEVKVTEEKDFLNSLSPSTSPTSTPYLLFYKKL
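USP1/UAF1 complex at 1 nM was preincubated with compound for 15 min at room temperature, then Ub-Rho substrate (150nM final) was added. Fluorescence (480/540 nm) was read kinetically, 6 reads every 60 seconds.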
Numbers stand for hits; i = inactive; ? = inconclusive; nt = no result shown. Calls follow the shape of the dose curve; as a rule, active = well fitted curve in the direction sought with a large enough effect; inconclusive = small, poorly fitted or top-dose-only effect, or another doubt; inactive = no such curve, though single readings can be large; an effect the other way counts as inactive or inconclusive.

SMILES	EPAC2 antag	EPAC1 ag	EPAC2 ag	EPAC1 antagonist	USP1-UAF1 inh
COc1cccc(CNC(=O)[C@@H]2CCCN2C(=O)[C@@H]2CCCN2S(=O)(=O)c2ccc(OC)c(C)c2)c1	i	i	i	i	nt
O=C(/C=C/c1ccc(O)cc1)c1ccccc1	i	i	i	i	i
CC1=C(C(=O)Nc2ccc(Cl)cc2)C(C(C)C)n2nc(SCc3ccc(Cl)cc3)nc2N1 (configuration not stated)	nt	nt	nt	nt	i
COc1ccc(OC)c(C2CC(=O)Nc3c2c(=O)n(C)c2ncnn32)c1 (configuration not stated)	nt	nt	nt	nt	i
COc1cc(/C=C2\SC(=S)N(NS(=O)(=O)c3ccc(C)cc3)C2=O)ccc1O	?	i	i	?	i
CCOc1ccc(N=C2NC(=O)S/C2=C\c2ccc(N(C)C)cc2)cc1	i	i	?	i	28.2µM
O=C(COc1ccc2ccccc2c1)Nc1cccc(C(=O)Nc2ccccc2C(=O)O)c1	i	i	i	44.7µM	i
COc1ccc(C(=O)NCc2nnc(SCC(=O)Nc3ccc(F)cc3)n2-c2ccccc2)cc1	nt	nt	nt	nt	i
Cc1ccc(S(=O)(=O)N2[C@@H](c3ccc(Cl)cc3)C(C(=O)O)=CC[C@H]2c2cccc(Cl)c2)cc1	?	i	i	i	i
CC(=O)CCc1oc2ccccc2c1-c1ccccc1	25.1µM	i	i	i	i
Cc1ccc(C(=O)N2c3nc(-c4ccco4)nn3C3(CCCCC3)[C@@H]3CCCC[C@@H]32)cc1	nt	nt	nt	nt	i
O=C(O)CN1C(=O)/C(=C\c2cc(Br)ccc2OCc2ccc(Cl)cc2)SC1=S	50µM	i	i	?	?
Cc1ccccc1C(=O)N1CCN(CCc2ccccn2)CC1	nt	nt	nt	nt	i
Cc1ccccc1-c1nc(C(N)=O)c2c(n1)n(-c1ccc3c(c1)OCO3)c(=O)n2C	nt	nt	nt	nt	i
O=C(CSc1nc2ccsc2c(=O)n1CC1CCC(C(=O)O)CC1)c1ccc(Cl)cc1 (configuration not stated)	i	?	i	56µM	i
CC1(C)CC(=O)C2=C(C1)c1c(ccc3ccccc13)NC2c1cc([N+](=O)[O-])cc([N+](=O)[O-])c1O (configuration not stated)	79.4µM	i	i	31.6µM	?
COc1cccc(NC(=O)c2sc3nc(C)c(C(=O)Nc4ccc(C)cc4C)c(-c4ccccc4Cl)c3c2N)c1	nt	nt	nt	nt	i
Cc1ccc(CNC(=O)CN2C(=O)CSc3ccc(S(=O)(=O)N(C)C)cc32)cc1	nt	nt	nt	nt	i
CCc1ccc(C2C(C(=O)Nc3ccc(Cl)cc3)=C(C)Nc3ncnn32)cc1 (configuration not stated)	nt	nt	nt	nt	i
O=C(NC1(O)C(=O)c2ccccc2C1=O)c1c(Cl)cccc1Cl	?	i	i	50µM	28µM
O=C1c2cc(Br)ccc2N(Cc2ccc(Br)cc2)S(=O)(=O)C1c1cc(Cl)c(Cl)cc1[N+](=O)[O-] (configuration not stated)	20µM	i	i	56µM	?
COc1ccc(CCC(=O)Nc2c(-c3ccc(N(C)C)cc3)[nH][nH]c2=O)cc1	i	i	?	50µM	nt
Nc1ccc(Oc2ncccn2)cc1	i	i	i	?	7.9µM
COc1ccc(OC)c(NC(=O)Nc2cccc(OCc3cc(=O)n4cc(C)ccc4n3)c2)c1	nt	nt	nt	nt	i
CN1/C(=C/C=N/n2cnnc2)C(C)(C)c2ccccc21	i	i	i	i	i
SMILES	EPAC2 antag	EPAC1 ag	EPAC2 ag	EPAC1 antagonist	USP1-UAF1 inh
O=C(Cn1nc(Cc2ccncc2)c2ccccc2c1=O)N1CCc2ccccc2C1	i	i	i	i	28µM
O=C1c2cccc3c(N4CCCCC4)ccc(c23)C(=O)N1c1ccc(O)cc1	i	i	89µM	i	?
Cc1ccc(Cl)c2sc(N3CCN(C(=O)c4ccco4)CC3)nc12	i	100µM	i	i	i
Cc1cc(NC(=O)C(C)SCC(=O)O)no1 (configuration not stated)	i	i	i	i	i
CC(NC(=O)COc1ccccc1-c1ccccc1)c1ccccc1 (configuration not stated)	40µM	i	i	i	i
Cc1cc2c(=Cc3ccc(N(C)C)cc3)c3ccccc3n2[n+]1C	i	i	i	i	?
O=C1C(Nc2cccc(O)c2)=C(N2CCCCC2)C(=O)c2ccccc21	i	i	i	i	?
O=c1nc2s/c(=C\c3ccc(-c4ccccc4[N+](=O)[O-])o3)c(=O)n2nc1-c1ccccc1	i	112µM	71µM	i	?
COc1ccc(CC(=O)Nc2cc(-c3nc4cccnc4s3)ccc2C)cc1	nt	nt	nt	nt	i
